Data published in PubChem BioAssay AID720533 (National Center for Advancing Translational Sciences (NCATS), 2013).
Where “and” joins values, the source holds several entries; their conditions need not be identical. Equal entries are not always repeated. The campaign covered roughly 18,000 compounds. About 750 (4.2%) were called active. About 13% were inconclusive and are not listed. Many of the other results were omitted from the sample, so actives are more common in it than they were. Values without a mark were called inactive. The call rests on the fitted dose curve; tested in HEK293 cells. Starred links: 1 amine or outer side, 2 acyl side, 3 side chain; linkers in the order of their positions; H or OH if unused. Positions of bridges follow the written chain, without caps; N, C: chain ends. Non-standard residues stand in square brackets, D forms with d. Residues, ends and D or L forms follow the SMILES beside them. *: point of attachment. X15 = NC1=N[C@@H]([C@H](N[*:1])C(=O)[*:2])C[C@H](O)N1; ΔAla(Z-3-ureido) = NC(=O)N/C=C(\N)C(=O)O; β3hOrn = NCCC[C@H](N)CC(=O)*; Dap = NC[C@H](N)C(=O)O

Assay: qHTS for Inhibitors of binding or entry into cells for Lassa Virus
Details: Lassa virus pseudotyped entry inhibition, cell-based qHTS; series mostly up to 49.2 µM; activity change, negative = inhibition: at the top concentration
On the % scale 0 is the no-effect control and ±100 the full control effect; potency means the concentration at half of the fitted maximal effect.

SMILES	activity change, negative = inhibition	Potency
C[C@@H](O)[C@@H]1NC(=O)[C@H](CCCCN)NC(=O)[C@H](Cc2c[nH]c3ccccc23)NC(=O)[C@H](Cc2ccccc2)NC(=O)[C@H](Cc2ccccc2)NC(=O)[C@H](CC(N)=O)NC(=O)[C@H](CCCCN)NC(=O)[C@@H](NC(=O)[C@@H]2CCCN2)CSSC[C@@H](C(=O)N[C@@H](CCCCN)C(=O)O)NC(=O)[C@H](CO)NC(=O)[C@H](CO)NC(=O)[C@H](Cc2ccccc2)NC1=O (H-PCKNFFWKTFSSCK-OH; disulfide 2-13)	-1.87%	–
CCOC(=O)CCN1C(=O)[C@@H]2[C@H]3[C@H](O)[C@H](O)CC(=NOCC(C)C)[C@@H]3CC[C@H]2C1=O	-24.6% [at 8.59 µM]	–
COc1c(O)cc2oc(-c3ccc(O)c(O)c3)cc(=O)c2c1O	-13.1%	–
Cc1ccc(-c2nn(CC(C)(C)C)c3ncnc(N)c23)cc1	-24.1%	–
COc1ccc(-n2c(CNC(=O)c3cc(C(F)(F)F)ccc3Cl)nnc2SC)cc1	0.159%	–
O=Cc1c(Cl)cccc1Cl	-7.53%	–
CCC1CN(CCNC(=O)c2cccc(C)n2)Cc2cc(OC)ccc2O1 (configuration not stated)	-1.6%	–
CC(C)[C@@H](OCc1ccccc1)[C@H](C)C=NOC[C@@H](C)[C@H](OCc1ccccc1)C(C)C	8.86% [at 8.59 µM]	–
COC1CC(OC2CC[C@@]3(C=O)C4CC[C@]5(C)C(C6=CC(=O)OC6)CC[C@@]5(O)C4CC[C@]3(O)C2)OC(C)C1O (some centres not stated)	–	0.282 µM (active)
C=CC1=C2C=C(C3CC3)N(CC(C)C)C=C2C(=O)C(C)(OC(=O)c2ccco2)C1=O (configuration not stated)	-4.02% [at 8.59 µM]	–
CN(C)CCc1c[nH]c2ccc(Cn3cncn3)cc12	5.48%	–
COc1ccc(C2CC(=O)Oc3ccc(C(C)(C)C)cc32)cc1 (configuration not stated)	-3.99%	–
O=[N+]([O-])c1ccc(CN2CC(N3CC=CC3)CS2(=O)=O)cc1 (configuration not stated)	14.7%	–
COc1ccc(O[C@H]2C=C[C@@H](c3ccccc3)O[C@H]2COC(=O)CCC(C)=NOC[C@@H](C)[C@H](OCc2ccccc2)C(C)C)cc1	-27.6% [at 8.59 µM]	–
COC(=O)[C@H](CC(C)C)NS(=O)(=O)c1c(F)cccc1F	15.1%	–
COC(C)C(C(=O)OCC1=CCN2CC[C@H](O)[C@@H]12)C(C)C (some centres not stated)	-11.7%	–
CCn1ccnc1C[C@@H]1COc2ccccc2O1	19.4%	–
COc1ccc(CN(C)CCn2cc(C(=O)N3CCSCC3)nn2)cc1C	-12%	–
CCC1CN(CCNC(=O)c2cccnc2C)Cc2cc(OC)ccc2O1 (configuration not stated)	-1.24%	–
Cc1csc(-c2nc3ccccc3n2C)n1	29.1%	–
CCCCC/C=C\C/C=C\CCCCCCCCCC(=O)NCC(=O)O	2.05%	–
Cc1nc2cc(NC(=O)[C@@H]3C[C@@H](Sc4ccccn4)CN3Cc3ccccc3C)ccc2s1	-6.47%	–
C/C=C(\C)C(=O)OC1C(OC(=O)C2(C)OC2C)c2cc3ccc(=O)oc3cc2OC1(C)C (configuration not stated)	4.77%	–
OCC1CCCN(c2nc3cc4c(cc3cc2CNCc2cccs2)OCO4)C1 (configuration not stated)	-0.156%	–

SMILES	activity change, negative = inhibition	Potency
CCCc1c2oc(C(=O)O)cc(=O)c2cc2c(=O)cc(C(=O)O)n(CC)c12	-11.3%	–
COc1ccccc1-c1ccnc(-n2ncc(C(=O)NCCc3ccncc3)c2C)n1	-18.3%	–
CCC1(C2CCN(Cc3cccnc3)CC2)NC(=O)N(CC2COc3ccccc3O2)C1=O (configuration not stated)	-0.768%	–
CO[C@@H]1C[C@@H](C[C@H]2CC[C@H](C)[C@@H]([C@@H](C)C(=O)O)O2)O[C@]2(O[C@](C)([C@H]3CC[C@@](C)(C4OC([C@H]5O[C@@](O)(CO)[C@H](C)C[C@@H]5C)C[C@@H]4C)O3)C[C@H]2C)[C@@H]1C (some centres not stated)	–	3.16 µM (active)
CCCCN1C[C@H](c2ccc(Br)cc2)[C@@H](CC(=O)Nc2ccc(Br)cc2)C1=O	-23.4%	–
O=C(Nc1ccc(O)cc1)c1ccccc1O	-7.09%	–
CCOC(=O)C1=NO[C@@]2(C=C(Br)C(=O)[C@H]3O[C@H]32)C1	-19.1%	–
COc1ccc(CNS(=O)(=O)c2cc(Br)ccc2Br)cc1	15.9%	–
O=C(O)C1=CCCN(CCON=C(c2ccccc2)c2ccccc2)C1	inactive	–
CCCCCCCC/C=C\CCCCCCCC(=O)NCC(=O)O	-9.14%	–
COc1cc(=O)n2c(c1C(=O)NC(C)c1ccco1)CCN(C(=O)c1cn3ccc(C)cc3n1)CC2 (configuration not stated)	-8.78%	–
COc1ccc(CCC(=O)c2c(O)cc(OC3OC(CO)C(O)C(O)C3O[C@@H]3OC(C)C(O)C(O)C3O)cc2O)cc1O (some centres not stated)	-1.94%	–
C=C1/C(=C\C=C2\CCCC3(C)C2CCC3C(C)/C=C/C(O)C2CC2)CC(O)CC1O (configuration not stated)	–	10 µM (active)
CCN1CCN(C(=O)N[C@@H](C(=O)N[C@@H]2C(=O)N3C(C(=O)O)=C(CSc4nnnn4C)CS[C@H]23)c2ccc(O)cc2)C(=O)C1=O	-8.09%	–
Cc1ccc(S(=O)(=O)N2CCC(=O)N([C@H](COCc3ccccc3)Cc3ccccc3)CC2)cc1	-0.656%	–
CCOC(=O)C1C/C(=C\C(C)=O)c2cccc(C(F)(F)F)c2O1 (configuration not stated)	7.88%	–
N#Cc1c(Cl)c(Cl)c(Cl)c(C#N)c1Cl	–	2.24 µM (active)
COc1ccc(O[C@H]2C=C[C@@H](c3ccccc3)O[C@H]2CON=C[C@@H](C)[C@H](OCc2ccccc2)C(C)C)cc1	-25.5% [at 8.59 µM]	–
C/C(Nc1ccc2oc(=O)ccc2c1)=C1/C(=O)CC2[C@@H]1C2(C)C (some centres not stated)	-4.73%	–
COC(=O)CC1c2ccccc2C(Cc2ccc(OC)cc2)=C(C)N1C(=O)OC (configuration not stated)	25.9% [at 8.59 µM] and -25.2% [at 8.59 µM]	–
NCCC[C@H](N)CC(=O)N[C@H]1CNC(=O)[C@H]([C@H]2C[C@H](O)NC(N)=N2)NC(=O)/C(=C/NC(N)=O)NC(=O)[C@H](CO)NC(=O)[C@H](CO)NC1=O (β3hOrn-[Dap]SS[ΔAla(Z-3-ureido)][X15]; lactam 1-C)	6.4%	–
CCOc1ccc(NS(=O)(=O)c2ccc(N)cc2)nn1	2.16%	–
CC1C(O)CC2C(C(=O)O)=CO[C@@H](O[C@H]3OC(CO)C(O)C(O)C3O)C21 (some centres not stated)	-0.42%	–
